CHO-K1 Ca antag: nonselective inhibitor or artifact in parental CHO-K1 cells. ATP-induced calcium, Fluo-8 fluorescence. inhibition, % at 3 µM. hit rate 0.6% among 360,000. AID 602250;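 active means inhibition above a per-plate cutoff, the plate's mean sample inhibition plus 3 SD, cut at about 24% in these data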
M1 ag parental: nonselective activator or artifact in parental CHO-K1 cells; activation, % at 3 µM; hit rate 0.48% among 360,000; Fluo-8 calcium fluorescence; scaled to maximal ATP response, vehicle zero; in the data active means activation above about 15%;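 further: untransfected CHO-K1 host cells lacking M1 receptor as counterscreen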
CHO-K1 Ca PAM: nonselective activator or artifact in parental CHO-K1 calcium assay; ATP EC20, Fluo-8 calcium fluorescence; 0% at ATP EC20, 100% at ATP max; activation, % at 3 µM; hit rate 0.02% among 360,000; AID 602247;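 active means activation above the run cutoff, the mean activation of all test compounds plus 3 SD, cut at about 40% in these data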;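 further: peak over basal fluorescence ratio in a 140 s read after ATP addition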
M4 antag: antagonists of human muscarinic M4 receptor (CHRM4); CHO-hM4 cells, ACh EC80, Fluo-8 calcium fluorescence; inhibition, % at 3 µM; hit rate 0.73% among 360,000;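 active means inhibition above its plate's cutoff, the mean inhibition of sample wells plus 3 SD, cut at about 27% in these data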
Target sequence (P08173 whole entry, looked up): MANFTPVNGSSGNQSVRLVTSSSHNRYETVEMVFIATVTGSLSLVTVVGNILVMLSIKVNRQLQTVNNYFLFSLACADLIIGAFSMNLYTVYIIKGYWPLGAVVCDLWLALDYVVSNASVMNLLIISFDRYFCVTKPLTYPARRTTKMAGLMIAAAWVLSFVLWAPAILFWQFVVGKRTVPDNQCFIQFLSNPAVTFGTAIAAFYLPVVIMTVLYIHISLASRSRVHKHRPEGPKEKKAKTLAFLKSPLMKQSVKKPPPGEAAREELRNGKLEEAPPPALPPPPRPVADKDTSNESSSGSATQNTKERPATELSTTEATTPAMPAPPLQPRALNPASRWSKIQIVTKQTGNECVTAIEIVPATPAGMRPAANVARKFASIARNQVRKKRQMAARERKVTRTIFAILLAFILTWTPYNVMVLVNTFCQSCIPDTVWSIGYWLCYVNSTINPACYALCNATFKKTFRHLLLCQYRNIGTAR
M4 PAM: CHRM4 positive allosteric modulation | P08173 | CHO-K1 hM4/Gqi5, Fluo-8 calcium fluorescence, ACh EC20; 0% = ACh EC20, 100% = maximal ACh | activation, % at 3 µM | hit rate 0.4% among 360,000 | AID 624126;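 active means activation above its plate's cutoff, the mean activation of sample wells plus 3 SD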
CHRM4 agonist: agonists of human muscarinic M4 receptor (CHRM4) | P08173 | CHO-K1 hM4/Gqi5, Fluo-8 calcium fluorescence; vehicle 0%, full acetylcholine response 100% | activation, % at 3 µM | hit rate 0.14% among 360,000 | AID 624127;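 active means activation above the run mean over all test wells plus 3 SD, cut at about 32% in these data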;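 further: peak over basal fluorescence ratio per well then scaled between controls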
Numbers stand for hits; - = inactive; . = no result given. Hits are enriched below; roughly 2% of the tested compounds scored in any of these assays.

SMILES | CHO-K1 Ca antag | M1 ag parental | CHO-K1 Ca PAM | M4 antag | M4 PAM | CHRM4 agonist
O=C(N1CCCCCC1)N1CCN(S(=O)(=O)c2cccc([N+](=O)[O-])c2)CC1 | - | - | - | - | - | -
CC1CN(Cc2ccccc2)c2nc3c(c(=O)[nH]c(=O)n3C)n2C1 (centres undefined) | - | - | - | - | - | -
O=S(=O)(/N=S1\CC=CCN1S(=O)(=O)c1ccccc1)c1ccccc1 (centres undefined) | - | 35 | - | - | - | 60
CCOCC(=O)Nc1c(C(=O)Nc2ccc3c(c2)OCCO3)oc2ccccc12 | - | - | - | - | - | -
O=C(CN1CCOCC1)Nc1cccc(C(=O)Nc2cccc(C(F)(F)F)c2)c1 | - | - | - | - | - | -
Cc1ccccc1NC(=S)NN1CCN(C)CC1 | - | - | - | - | 30.3 | -
CCOc1ccc(N(CC(=O)NCCc2ccccc2)C(=O)c2csnn2)cc1 | - | - | - | - | 16.2 | -
Cc1cc(OCc2nnc(SC(C)C(=O)O)n2Cc2ccccc2)ccc1Cl (centres undefined) | - | - | - | - | - | -
O=C(Nc1ccc(S(=O)(=O)Nc2ccccn2)cc1)C(F)(F)F | - | - | - | - | - | -
CCCCN1CCc2c(c3ccccc3n2Cc2ccccc2)C1 | - | - | - | - | - | -
Nc1nc(NCc2ccccc2)nc(Nc2cccc(F)c2)c1[N+](=O)[O-] | - | - | - | - | - | -
N#CC(c1ccc(Cl)cc1)c1ccc2c(C(F)(F)F)cc(C(F)(F)F)nc2n1 (centres undefined) | 24 | - | - | - | - | -
C/C(CC(=O)Nc1ccc(C)c(Cl)c1)=N\NC(=O)C1CCCCC1 | - | - | - | - | - | -
Cc1cc(OCC(=O)Nc2ccc(CN3CCOCC3)cc2)ccc1Cl | - | - | - | - | - | -
Cc1ccc(S(=O)(=O)/N=C2/NC(=O)/C(=C/c3cc([N+](=O)[O-])ccc3O)S2)cc1 | - | 20 | - | 30 | - | 108
Brc1ccc(-c2noc3c2-c2nc(C4CCCCC4)sc2CC3)cc1 | - | - | - | - | - | -
CNC(C)C(=O)NC(C(=O)N1CCCC1C(=O)Nc1ccc2[nH]ccc2c1)C(C)C (centres undefined) | - | - | - | - | - | -
C#CCCCCCCCCC(=O)NCCCC | - | - | - | - | - | -
CC(=O)c1cccc(NC(=O)c2ccc(Br)o2)c1 | - | - | - | 29 | - | -
CCN1C(=S)N[C@@H](c2cccs2)C(C(=O)OC)=C1C | - | - | - | - | - | -
COc1ccc2[nH]c3c(c2c1)CCN1C(=O)N([C@@H](C)C(=O)NCCc2ccc(F)cc2)C(=O)[C@]31C | - | - | - | - | - | -
C#CC(CC)(CC)NC(=O)c1cc(S(=O)(=O)N2CCCCC2)ccc1N1CCOCC1 | - | - | - | - | - | -
CCOc1cc(C(=O)N(C)Cc2cc3cc(OC)ccc3[nH]c2=O)cc(OCC)c1OCC | - | - | - | - | 30 | -
COc1ccc(/C=C/C(=O)Nc2cccc(C(C)=O)c2)cc1 | - | 19 | - | - | - | -
NC(=O)c1ccsc1NC(=O)COC(=O)/C=C/c1ccccc1 | 27.5 | - | - | - | - | -
SMILES | CHO-K1 Ca antag | M1 ag parental | CHO-K1 Ca PAM | M4 antag | M4 PAM | CHRM4 agonist
CC1CCN(C(=O)c2cccc(S(=O)(=O)N3CCCCC3)c2)CC1 | - | - | - | - | - | -
CC(Oc1ccc(C(=O)c2ccccc2)cc1)C(=O)Nc1ccc(S(N)(=O)=O)cc1 (centres undefined) | - | 18 | - | - | - | -
CC(C(=O)Nc1ccc(S(=O)(=O)N2CCCC2)cc1)N(C)CC(=O)Nc1cccc(F)c1 (centres undefined) | - | - | - | - | - | -
COc1cc(-c2cnc3c(NC(C)=O)cc(-c4cccc(C(=O)NCCO)c4)cn23)cc(OC)c1OC | - | - | - | - | - | -
Cc1c(NC(=O)COC(=O)/C=C/c2ccccc2Br)c(=O)n(-c2ccccc2)n1C | - | - | - | - | - | -
COc1ccc(CCNC(=O)C2CC2)cc1 | 28 | - | - | - | - | -
CC(C)c1nc(=S)n(-c2ccccc2)[nH]1 | 28.2 | - | - | - | - | -
FC(F)(F)c1nc2ccccc2[nH]1 | - | - | - | - | 15 | -
Cc1cc(OCC(=O)Nc2ccc(CN3CCCCC3)cc2)ccc1Cl | - | - | - | - | - | 36
CC(C)(CC(=O)O)CC(=O)N1CCCN(c2nccc(C(F)(F)F)n2)CC1 | - | - | - | - | - | -
Cc1ccc(S(=O)(=O)Nc2cc3c(cc2C#N)OCO3)cc1C(N)=O | - | - | - | - | - | -
CN(CCN1CCc2ccccc2C1)Cc1nc(Cc2ccccc2F)no1 | - | - | - | - | - | -
CCn1cc(C(=O)NCCCN2CCC(C)CC2)c(=O)c2cc(S(=O)(=O)N(C)C3CCCCC3)ccc21 | - | - | - | - | - | -
O=C(Nc1cccc([N+](=O)[O-])c1)c1cc2ccccc2cc1O | - | 16 | - | - | - | -
Cn1nc(C(=O)Nc2cccc(C(=O)NC3CC3)c2)c2ccccc2c1=O | - | - | - | - | - | -
CCOc1ccc(CN(C)CC(=O)Nc2cccc(S(=O)(=O)N(C)c3ccccc3)c2)cc1 | - | 18 | - | - | - | -
Cc1cccc(C)c1NC(=O)C(c1ccncc1)n1c(=O)c(-c2cc3ccccc3[nH]2)nc2ccccc21 (centres undefined) | . | . | . | - | - | -
Fc1cccc(NC(=S)NCCc2ccccc2)c1 | - | - | - | - | - | -
COc1ccc(CN(Cc2ccccn2)S(=O)(=O)c2ccc(-n3cnnn3)c(OC)c2)cc1 | - | - | - | - | - | -
CC(=O)N1C2=CCCC3CCCCC23c2ccccc21 (centres undefined) | - | - | - | - | - | -
CCOc1ccc(/C=C/C(=O)Nc2ccccc2C(F)(F)F)cc1 | - | - | - | - | - | -
O=C(CSc1nc2ccccc2c(=O)n1-c1ccc(F)cc1)Nc1cc(S(=O)(=O)N2CCOCC2)ccc1Cl | - | - | - | 30 | - | -
Cc1[nH]c2ccccc2c1C1=CC(=O)C=CC1=O | - | - | - | 45 | - | -
CC(C)(C)OC(=O)NC1CC2CCCC(C1)N2Cc1ccccc1 (centres undefined) | - | - | - | 83 | - | -
CCc1c(C)sc(NC(=O)c2cc(-c3ccc(O)cc3)on2)c1C#N | 33 | - | - | - | - | -
O=C(NCc1nnnn1-c1ccc(F)cc1)c1ccc(S(=O)(=O)N2CCOCC2)cc1 | - | - | - | - | - | -
Cc1cccc(-c2nc(CSc3nc4c(c(=O)[nH]3)CCC4)c(C)o2)c1 | - | - | - | - | 20.0 | -
